In the library only some 4.6% were active in any assay of this set; here they are far more common.
TRHR PAM – TRH receptor (human) allosteric enhancement; P34981; TRHR cells, fluo-8 calcium fluorescence, EC20 TRH enhancement; actives 0.66% (n = 360,000); enhancement, % at 2 µM; AID 493056; in the data active means enhancement above about 30%
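Enhancer read-out: after compound pinning and an initial kinetic agonist-mode read, an EC20 of TRH (10 nM final) was injected and fluo-8 calcium signal (Ex 480/Em 530) followed at 1 s/cycle for 100 cycles in TRHR-expressing cells.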
D1 agonist – human D1 receptor agonism | P21728 | HEK293 T-REx D1 cells, calcium flux, agonist mode | activation, % at 2 µM | actives 1% (n = 360,000)
Target sequence (P21728 whole entry, looked up): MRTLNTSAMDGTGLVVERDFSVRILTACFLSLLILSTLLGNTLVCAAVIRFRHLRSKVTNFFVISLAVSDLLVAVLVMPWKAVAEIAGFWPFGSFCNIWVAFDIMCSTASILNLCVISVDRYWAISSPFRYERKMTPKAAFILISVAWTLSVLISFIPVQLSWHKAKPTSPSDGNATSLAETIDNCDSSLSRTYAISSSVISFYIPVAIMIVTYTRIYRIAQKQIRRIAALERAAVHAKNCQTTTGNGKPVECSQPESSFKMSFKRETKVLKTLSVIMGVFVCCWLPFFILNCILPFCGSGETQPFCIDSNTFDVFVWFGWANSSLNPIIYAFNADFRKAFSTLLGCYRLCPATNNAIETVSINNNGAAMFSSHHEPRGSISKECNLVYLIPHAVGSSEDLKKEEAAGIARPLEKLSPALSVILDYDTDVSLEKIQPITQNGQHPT
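Tetracycline-induced HEK293 TREx D1 cells, force-coupled to calcium signalling, were dye-loaded with a no-wash calcium kit. Compound was pin-added after a 10 s baseline. Fluorescence was read kinetically at 1 cycle/s for 180 s, with calcium rises flagged as agonism.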
D1 antag – blocks dopamine activation of the human D1 receptor; P21728; HEK293 TREx D1 cells, calcium flux, dopamine EC80; hits give low values; activity change, negative = inhibition, % at 10 µM; actives 3.2% (n = 360,000); in the data active means activity change below about -30%
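After overnight tetracycline induction at 30 C, force-coupled D1 HEK293 cells took up a no-wash calcium dye at room temperature. Compounds were added and monitored 180 s, and the response to EC80 dopamine was then recorded.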
D1 PAM – human D1 dopamine receptor positive modulation; P21728; actives 0.036% (n = 360,000); potentiation, % at 10 µM; HEK293 TREx D1 cells, calcium flux, dopamine EC20 potentiation; AID 504651; in the data active means potentiation above about 30%
TRHR agonist – activates the human TRH receptor | activation, % at 2 µM | TRHR cells, calcium flux fluo-8, FDSS agonist mode | actives 0.18% (n = 360,000)
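Read-out: compound-evoked intracellular calcium rise in TRHR cells, fluo-8 dye, kinetic FDSS fluorescence at 1 s/cycle following a 10-cycle baseline. Cells cultured overnight before dye loading (30 min–1.5 h, RT).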
Of the large screens only hits and unclear results are named; the others gave an inactive call. Unless noted, no stated cut-off is given here; in the data, active means activation above about 30%; inactive means the rest.

O=C(COc1ccccc1F)N1CCN(Cc2cc(=O)n3nc(-c4ccccc4Cl)sc3n2)CC1	none
CCN(CC)C(=O)N[C@H]1C[C@@H]2c3cccc4[nH]cc(c34)C[C@H]2N(C)C1	D1 antag -89
CCN(CC)S(=O)(=O)c1ccc(C)c(NCC(=O)Nc2ccc(C#N)c(Cl)c2)c1	D1 antag -37
CCOc1cc2c(cc1OCC)-n1cccc1C(c1ccc(F)c(OC)c1)NC2 (centres undefined)	D1 agonist 66, D1 antag -43
COc1cc(/C=C2\C(=O)NC(=O)N(c3ccccc3)C2=O)c([N+](=O)[O-])cc1OC	D1 antag -56
Clc1ccccc1NC1=NCCCS1	TRHR PAM 35
COc1ccccc1CCNC1CCCCCC1	none
Cc1cccc(C)c1OC(=O)Cc1ccccc1	D1 PAM 33
CN(Cc1ccccc1)C(=O)CN1CCCC1=O	none
Cc1cccc(OCC(=O)N2CCN(Cc3cc(=O)n4nc(-c5ccccc5Cl)sc4n3)CC2)c1	none
Clc1cccc(CN2CCCCC2c2cccnc2)c1 (centres undefined)	none
Cc1cccc(-c2nn3c(=O)cc(CN4CCN(C(=O)COc5ccc(Cl)cc5)CC4)nc3s2)c1	none
Cc1cccc(CN2C(=O)CN=C(c3ccccc3)c3cc(Cl)ccc32)c1	none
COc1ccc(C(=O)C2CCCN(Cc3ccc(F)cc3F)C2)cc1F (centres undefined)	D1 antag -32
Cc1nnc(NC(=O)c2cccn(Cc3ccc(Cl)cc3)c2=O)s1	none
Cc1ccc(C(=O)N[C@@H](C)CN2C3=NC[C@@H](Cc4ccccc4)N3C[C@H]2Cc2ccc(O)cc2)cc1Br	D1 antag -44
CC(=O)N1CCN(CC(=O)Nc2ccc(C#N)c(Cl)c2)CC1	none
CCN1C(=O)C(=Cc2ccc(N3CCOCC3)o2)C(=O)N(CC)C1=S	D1 agonist 66
Cc1cccc(Cn2cccc(C(=O)Nc3ccc(F)cc3F)c2=O)c1	none (no result: D1 antag)
Cc1ccc2c(=O)n(-c3cccc(Cl)c3)c(=O)[nH]c2c1	none
CN1CCN(c2ccc([N+](=O)[O-])c(Sc3ccccn3)c2)CC1	D1 antag -70
CCOC(=O)C1(CCOc2ccccc2)CCN(Cc2ccccc2OC)CC1	none
Cc1cc(OCC(=O)N2CCN(CCc3ccncc3)CC2)cc(C)c1Cl	none
Cc1ccc(/C=C2/C(=O)NC(=O)N(Cc3ccc(F)cc3)C2=O)o1	none
CCOC(=O)C1(CCc2ccccc2)CCN(Cc2csc(C(C)=O)c2)CC1	none
C[C@H]1CC[C@@H]2[C@@H](C)[C@H]3[C@H](C[C@H]4[C@@H]5CC=C6C[C@@H](O[C@@H]7O[C@H](CO)[C@H](O)[C@H](O[C@@H]8O[C@H](CO)[C@@H](O)[C@H](O)[C@H]8O)[C@H]7O[C@@H]7O[C@@H](C)[C@H](O)[C@@H](O)[C@H]7O)CC[C@]6(C)[C@H]5CC[C@]34C)N2C1	D1 agonist 96
CCOc1ccccc1CN(CCc1ccc2c(c1)OCO2)Cc1ccc(CC)cc1	none
Cc1ccccc1-n1nc(C)c2c1NC(=O)CSC2c1ccc(N(C)C)cc1 (centres undefined)	none
O=C(CN1CCCC1=O)Nc1ccccc1	D1 antag -35
c1cncc(C2CCCCN2Cc2ccc3c(c2)OCO3)c1 (centres undefined)	D1 antag -38
CN1CCN(c2oc(-c3ccc(COc4ccccc4)o3)nc2C#N)CC1	none
CNc1ccc2oc(C[C@H]3O[C@@]4(CC[C@H]3C)O[C@H]([C@H](C)C(=O)c3ccc[nH]3)[C@H](C)C[C@H]4C)nc2c1C(=O)O	D1 agonist 419, D1 antag -45, TRHR agonist 123
CN1C[C@H](CO)C[C@@H]2c3cccc4[nH]cc(c34)C[C@H]21	D1 antag -42
O=C1NC(=O)N(c2ccc3c(c2)OCO3)C(=O)/C1=C/c1ccc(N2CCCC2)o1	D1 agonist 33
COc1ccccc1CCNC1CCC(C(C)(C)C)CC1 (centres undefined)	D1 agonist 89
COc1ccc(OCC(=O)N2CCN(CCc3ccccn3)CC2)cc1	none
COc1ccc(F)cc1C(=O)C1CCCN(Cc2ccc(O)cc2)C1 (centres undefined)	none
CN1C(=O)/C(=C\c2ccc(N3CCCCC3)o2)C(=O)NC1=S	D1 agonist 33
Cc1ccc(/C=C2\C(=O)NC(=O)N(CCc3ccc(F)cc3)C2=O)o1	TRHR PAM 37
CCN(CC)C(=O)c1ccc(NC(=O)CCn2nc(-c3ccc(Cl)cc3)c3ccccc3c2=O)cc1	none
Cc1ccc(OCC(=O)N2CCN(CCc3ccncc3)CC2)cc1C	none
CN1CCN(c2ccc(/C=C3\C(=O)NC(=S)N(c4cccc(Br)c4)C3=O)o2)CC1	D1 agonist 90
Cc1ccc(OCC(=O)Nc2ccc(Cl)cc2C(=O)c2ccccc2)cc1C	none
O=C(Nc1ccc(C(F)(F)F)cc1)OC1CN2CCC1CC2 (centres undefined)	D1 agonist 30
O=C1NC(=O)C(CCc2ccncc2)(Cc2cccc(Cl)c2Cl)C(=O)N1c1ccc(Br)cc1 (centres undefined)	D1 antag -76
CCOC(=O)C1(CCc2ccccc2)CCN(Cc2cccc3c2OCO3)CC1	D1 antag -42
O=P1(Oc2ccccc2)OCCCS1 (centres undefined)	D1 antag -30
Cc1cccc(C2CC(=O)Oc3c2c(=O)oc2ccccc32)c1 (centres undefined)	none
Cc1ccccc1OCC(=O)N1CCN(CCc2ccccn2)CC1	none
Cc1ccc(C(=O)N[C@@H](C)CN2C3=NC[C@H](Cc4ccccc4)N3C[C@H]2Cc2ccc(O)cc2)cc1Br	D1 antag -65
CN1CCN(c2ccc([N+](=O)[O-])c3no[n+]([O-])c23)CC1	D1 agonist 33, D1 antag -38
COc1cccc(NC(=O)c2cccn(Cc3ccccc3C)c2=O)c1	none
CCOC(=O)C1(CCc2ccccc2)CCN(Cc2cccc3cnccc23)CC1	D1 antag -45
CSc1ccccc1C(=O)C1CCCN(Cc2ccncc2)C1 (centres undefined)	TRHR PAM 40
CCOc1ccc(-n2c(O)c(/C=C3\C=Nc4ccccc43)c(=O)[nH]c2=O)cc1	D1 agonist 32
CC(c1ccc(F)cc1)n1cc(C(=O)NCc2ccc3c(c2)OCO3)nn1 (centres undefined)	D1 agonist 31
CCc1ccc(N2C(=O)NC(=O)C(CCc3ccncc3)(CCc3ccncc3)C2=O)cc1	none
O=c1c2ccccc2nc(/C=C/c2ccccc2F)n1-c1cccc(O)c1	none
CC(C)c1ccc(OCC(=O)N2CCN(CCc3ccccn3)CC2)cc1	none
CN1C(=O)/C(=C/c2ccc(N3CCCCCC3)o2)C(=O)NC1=S	none
